An excerpt weighted towards active compounds, which were near 6.7% of everything screened.
C diff growth: inhibitors of Clostridium difficile growth. hit rate 0.25% among 86,000. Clostridium difficile clinical isolate growth, OD600, 24 h; stronger effect = lower value. growth activity, negative = inhibition, % at 16 µg/mL (by protocol). AID 1259249;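 active means mean growth activity at or below -80% and every replicate also at or below -80%; inconclusive means mean at or below -80% but some replicate above -80%; inactive means mean growth activity above -80%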;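 further: 0% = DMSO wells and -100% = levofloxacin 16 µg/mL wells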
Tcruzi prolif: blocks T. cruzi growth in NIH3T3 culture. T. cruzi beta-gal in NIH3T3, GalScreen luminescence, 90 h. inhibition, % at 8.34 µM. hit rate 5.9% among 77,000. AID 624255;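 active means mean inhibition above about 93%, with at least 55% of replicates each passing it, limit read from the data, passing the limit was not always enough; inconclusive means only one of those two conditions holds; inactive means neither condition holds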
Pf Dd2 growth: P. falciparum Dd2 growth inhibition; SYBR Green, 72 h; stronger effect = lower value; activity change, % at 10 µM; hit rate 2.3% among 94,000; AID 1159554; in the data active means activity change below about -80%; inconclusive means no clear call, values can overlap the other calls
* marks the source's active call; other numbers are inactive results.

How did CCCNC(=O)C[C@H]1CC[C@@H]2[C@H](COc3ccc(NC(=O)c4ccc(Cl)cc4)cc3C(=O)N2C)O1 do in these assays?
C diff growth: 3; Tcruzi prolif: 23; Pf Dd2 growth: -8

What do the screens show for `COc1ccccc1C#Cc1ccc([C@@H]2[C@@H](C#N)N(C(=O)C3CCC3)[C@@H]2CO)cc1`?
C diff growth: 13; Tcruzi prolif: 80; Pf Dd2 growth: -11

Results for C[C@@H]1CCCCO[C@H](CN(C)C(=O)Nc2ccc(C(F)(F)F)cc2)[C@@H](C)CN([C@@H](C)CO)C(=O)c2cc(NC(=O)C3CCCCC3)ccc2O1 ?
C diff growth: -8; Tcruzi prolif: 91; Pf Dd2 growth: -85*

Results for COc1ccccc1NC(=O)N[C@@H]1CC[C@@H](CCNS(=O)(=O)c2ccccc2)O[C@@H]1CO ?
Tcruzi prolif: -23; Pf Dd2 growth: -12

What do the screens show for `CCCC#Cc1ccc2c(c1)O[C@H](CN(C)C(=O)Nc1ccc(OC)cc1)[C@H](C)CN([C@H](C)CO)S2(=O)=O`?
Tcruzi prolif: 83; Pf Dd2 growth: -87*

What do the screens show for `CCC(=O)NC[C@@H]1[C@@H](c2ccc(-c3cccc(F)c3)cc2)[C@H](CO)N1C(=O)CC`?
C diff growth: -11; Tcruzi prolif: 92; Pf Dd2 growth: 9

What do the screens show for `CNC(=O)C[C@H]1CC[C@H]2[C@H](COc3ccc(NC(=O)Nc4cc(C)cc(C)c4)cc3C(=O)N2C)O1`?
C diff growth: 3; Tcruzi prolif: 3; Pf Dd2 growth: 6

Results for CCC(=O)N1CCCCN2[C@@H](CO)[C@H](c3ccc(C#Cc4cccnc4)cc3)[C@@H]2C1 ?
C diff growth: 4; Tcruzi prolif: 77; Pf Dd2 growth: 0

What do the screens show for `C[C@H]1CN([C@@H](C)CO)C(=O)Cc2cc(NC(=O)CCC(F)(F)F)ccc2O[C@@H]1CN(C)Cc1ccccc1`?
C diff growth: -4; Tcruzi prolif: 46; Pf Dd2 growth: -16

Results for COCC(=O)Nc1ccc2c(c1)C(=O)N(C)[C@H]1CC[C@H](CC(=O)Nc3ccccc3)O[C@@H]1CO2 ?
C diff growth: -1; Tcruzi prolif: 28; Pf Dd2 growth: -13

What do the screens show for `C[C@H](CO)N1C[C@H](C)[C@H](CN(C)Cc2ccc(C(=O)O)cc2)OCCCC[C@H](C)Oc2ccc(NC(=O)Nc3ccc(C(F)(F)F)cc3)cc2C1=O`?
C diff growth: -2; Tcruzi prolif: 51; Pf Dd2 growth: 27

What do the screens show for `CCc1nc(N2[C@@H](C#N)[C@H](c3ccccc3-c3ccccc3F)[C@@H]2CO)sc1C`?
C diff growth: 18; Pf Dd2 growth: 23

How did Cc1ccc(S(=O)(=O)N(C)C[C@@H]2OCCCC[C@H](C)Oc3ccc(NS(=O)(=O)c4ccccc4)cc3C(=O)N([C@H](C)CO)C[C@@H]2C)cc1 do in these assays?
C diff growth: -7; Tcruzi prolif: inconclusive; Pf Dd2 growth: -59

How did C[C@@H]1CCCCO[C@H](CN(C)C(=O)NC2CCCCC2)[C@H](C)CN([C@H](C)CO)C(=O)c2cc(NS(=O)(=O)c3cccs3)ccc2O1 do in these assays?
C diff growth: 9; Tcruzi prolif: 26; Pf Dd2 growth: -82*

Results for C[C@@H]1CN([C@H](C)CO)C(=O)c2cccc(NC(=O)C3CC3)c2O[C@H]1CN(C)S(C)(=O)=O ?
C diff growth: 0; Tcruzi prolif: 26; Pf Dd2 growth: 11

Results for CCCN(C)C[C@H]1OCCCC[C@@H](C)Oc2ccc(NS(=O)(=O)c3cn(C)cn3)cc2C(=O)N([C@H](C)CO)C[C@H]1C ?
C diff growth: 1; Tcruzi prolif: 39; Pf Dd2 growth: -59

What do the screens show for `COc1ccc(-c2cn(CC[C@H]3CC[C@H](NC(=O)c4cnccn4)[C@@H](CO)O3)nn2)cc1`?
C diff growth: -5; Tcruzi prolif: -23; Pf Dd2 growth: 2

Results for COc1ccc(S(=O)(=O)Nc2ccc3c(c2)C(=O)N([C@@H](C)CO)C[C@@H](C)[C@@H](CN(C)C(=O)Nc2ccc(C(F)(F)F)cc2)OCCCC[C@H](C)O3)cc1 ?
C diff growth: 9; Tcruzi prolif: 74; Pf Dd2 growth: -87*

What do the screens show for `O=C(C[C@@H]1CC[C@@H]2[C@H](COC[C@H](O)CN2S(=O)(=O)c2ccc(F)cc2)O1)N[C@H]1CCN(Cc2ccccc2)C1`?
C diff growth: 1; Tcruzi prolif: 22; Pf Dd2 growth: -12

How did COc1ccc(NC(=O)N(C)C[C@H]2Oc3c(NC(=O)CCCCCC(=O)Nc4ccccc4N)cccc3C(=O)N([C@H](C)CO)C[C@@H]2C)cc1 do in these assays?
C diff growth: 2; Pf Dd2 growth: -28

How did Cc1noc(C)c1S(=O)(=O)Nc1ccc2c(c1)C(=O)N([C@H](C)CO)C[C@H](C)[C@H](CN(C)Cc1ccc(C(=O)Nc3ccccc3N)cc1)OCCCC[C@@H](C)O2 do in these assays?
C diff growth: 0; Pf Dd2 growth: -86*

Results for O=C(NCc1ccc(F)cc1)[C@H]1[C@H](CO)[C@H]2Cn3c(cccc3=O)[C@H]2N1CC1CC1 ?
C diff growth: -3; Tcruzi prolif: 40; Pf Dd2 growth: 9

What do the screens show for `O=C(Cc1ccccc1)N1CC[C@@H]2[C@H](CO)Nc3ccc(C#Cc4ccccc4)cc3[C@@H]21`?
C diff growth: -5; Tcruzi prolif: 81; Pf Dd2 growth: -75

How did COc1ccccc1-c1cn(CC[C@@H]2CC[C@@H](NC(=O)C3CCCCC3)[C@H](CO)O2)nn1 do in these assays?
C diff growth: -2; Tcruzi prolif: -5; Pf Dd2 growth: -15

Results for CCCNC(=O)N1[C@@H](C#N)[C@H](c2ccccc2-c2ccccc2F)[C@@H]1CO ?
C diff growth: -2; Pf Dd2 growth: -89*

Results for C[C@@H]1CN([C@H](C)CO)C(=O)c2cccc(NC(=O)c3ccncc3)c2O[C@@H]1CN(C)Cc1ccc(Cl)c(Cl)c1 ?
C diff growth: 3; Tcruzi prolif: 93; Pf Dd2 growth: -4

Results for COc1ccc(C#Cc2ccc([C@@H]3[C@H](CO)N4CCCCN(C(=O)Nc5cccc(F)c5)C[C@@H]34)cc2)cc1 ?
C diff growth: -85*; Tcruzi prolif: 62; Pf Dd2 growth: -84*

Results for C[C@H](CO)N1C[C@H](C)[C@@H](CN(C)Cc2ccc(C(=O)Nc3ccccc3N)cc2)Oc2ccc(NC(=O)Nc3ccc4c(c3)OCO4)cc2CC1=O ?
C diff growth: 13; Tcruzi prolif: 39; Pf Dd2 growth: -83*

What do the screens show for `O=S(=O)(N[C@@H]1CC[C@@H](CCn2cc(-c3cccc(F)c3)nn2)O[C@H]1CO)c1ccc(Cl)cc1`?
Tcruzi prolif: 54; Pf Dd2 growth: -2

How did Cc1ccc(S(=O)(=O)N(C)C[C@@H]2OCCCC[C@@H](C)Oc3ccc(NC(=O)NC4CCCCC4)cc3C(=O)N([C@@H](C)CO)C[C@@H]2C)cc1 do in these assays?
C diff growth: 14; Tcruzi prolif: 61; Pf Dd2 growth: -86*

What do the screens show for `Cc1noc(C)c1S(=O)(=O)Nc1ccc2c(c1)C(=O)N([C@H](C)CO)C[C@H](C)[C@H](CN(C)C(=O)Nc1ccc(C(F)(F)F)cc1)OCCCC[C@H](C)O2`?
C diff growth: 8; Tcruzi prolif: 101; Pf Dd2 growth: -20

How did COc1ccc(S(=O)(=O)Nc2ccc3c(c2)C(=O)N([C@@H](C)CO)C[C@H](C)[C@H](CN(C)C(=O)Nc2ccc(C(F)(F)F)cc2)OCCCC[C@H](C)O3)cc1 do in these assays?
C diff growth: 11; Tcruzi prolif: 71; Pf Dd2 growth: -56

Screening data deposited in PubChem by Broad Institute.
